“And” between values parts separate entries of the source, which are not always exact repeats. Identical values can stand only once. About 83,000 compounds went through this panel and 20% of them were active in at least one assay; those are over-represented in the sample as a whole.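 Percent growth is the endpoint: 0 to 100 indicates growth inhibition (40 means 60% inhibition), 0 means no net growth, and negative values indicate cell death.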 The source made the active and inactive calls. How the source made its calls: active means growth percent below 10; inactive means the rest.
Experiments:
Experiment in all cases: NCI-60 one-dose screen, 48 h (100 = growth as untreated, 0 = no growth, -100 = all killed)
Conditions in all cases: 10 µM unless noted
[1] = system: T-47D breast
[2] = system: BT-549 breast
[3] = system: MDA-MB-435 melanoma
[4] = system: SW-620 colon
[5] = system: MCF7 breast
[6] = system: HCT-116 colon
[7] = system: HCC-2998 colon
[8] = system: KM12 colon

Measured: growth

OCc1cc(CN2CCCCC2)c(O)c2ncccc12
inactive: [1] 57.4% | [2] 59.7% | [3] 77% | [4] 39.7% | [5] 44.7% | [6] 44.1% | [7] 51.6% | [8] 30.2%

COc1ccc(-c2ccc(-c3ccc(C(=N)N)cn3)o2)cc1Cl
inactive: [1] 31.1% | [2] 57.8% | [7] 67.5% | [8] 16.4%
active: [3] -69.4% | [4] -50.3% | [5] -31.1% | [6] 0.389%

COc1cc(/C=C2/C=C(c3ccc(C(C)(C)C)cc3)N(CCc3ccc(S(N)(=O)=O)cc3)C2=O)cc(OC)c1OC
inactive: [1] 18.2% | [2] 48.1% | [3] 52.8% | [4] 63.3% | [5] 13.1% | [6] 23.5% | [7] 32.2% | [8] 43.8%

Nc1[nH]nc(Nc2ccccc2)c1-c1nc2ccccc2s1
active: [1] 2.9% | [6] 3.73%
inactive: [2] 38.1% | [3] 22.8% | [4] 15.5% | [5] 12.4% | [7] 18.3% | [8] 15.6%

Cc1ccc(NC(=O)c2ccc(CN3CCN(C)CC3)cc2)cc1Nc1nccc(-c2cccnc2)n1
inactive: [1] 81.4% and 57.8% | [2] 105% and 61.1% | [3] 92.6% and 77.7% | [4] 110% and 88.6% | [5] 91.9% and 55.7% | [6] 81.4% and 55.1% | [7] 122% and 96.8% | [8] 107% and 69%

N#Cc1ccccc1-c1ccc(Cn2c(-c3cscn3)nc3c(Cl)cccc32)cc1
inactive: [1] 56.3% | [2] 76.1% | [3] 90.1% | [4] 87.6% | [5] 64.2% | [6] 51.2% | [7] 93% | [8] 77.1%

COc1ccc(/C(C)=C(\c2ccc(OCCN3CCCCCC3)cc2)c2ccc(OC(=O)C3CCCCC3)cc2)cc1
active: [1] -57% | [2] -78.2% | [3] -77.1% | [4] -49.8% | [5] -23.6% | [6] -63.9% | [7] -79% | [8] -54.1%

CON1CCC[C@]2(C)[C@H]3CC[C@@H]4[C@H]5[C@@H](O)C(C)(C)CC[C@]5(CO)CC[C@@]4(C)[C@]3(C)CC[C@H]2C1(C)C
inactive: [1] 79.8% | [2] 115% | [3] 94.5% | [4] 98.4% | [5] 98.5% | [6] 88.6% | [7] 103% | [8] 105%

COC1=CC(=O)C(OC)=C(O)C1=O
inactive: [1] 89% | [2] 98.9% | [3] 101% | [4] 93.2% | [5] 91.5% | [6] 98.7% | [7] 101% | [8] 102%

CCOC(=O)C(=CCC(C)C)C(=O)OCC
inactive: [1] 88.2% | [2] 93.1% | [3] 99.7% | [4] 105% | [5] 99.5% | [6] 98.9% | [7] 92.4% | [8] 110%

C/C=C(\C)C(=O)N[C@H]1CC[C@]2(C)C3CC[C@@]4(C)C(CC[C@@H]4C(C)N(C)C)C3CCC2[C@H]1OC(C)=O (some centres undefined)
active: [1] -43.5% | [2] -11% | [3] -56.8% | [4] -93% | [5] -27% | [6] -83.3% | [7] -85.4% | [8] -48.1%

Cc1[nH]c(C(=O)Nc2nc3ccc(NC(=O)CCN)cc3s2)c(Cl)c1Cl
inactive: [1] 54.8% | [2] 88.9% | [3] 91.3% | [4] 43.7% | [5] 52.3% | [6] 59.9% | [7] 96.4% | [8] 90.3%

COc1cc2nc3cc([N+](=O)[O-])ccc3c(NCCNCC(C)(C)O)c2cc1OC
active: [1] -3.16% | [2] -75.6% | [3] -86.8% | [4] -15.2% | [5] -14.1% | [6] -20.9% | [7] -53.3% | [8] -7.24%

O=C1C(c2c[nH]c3ccccc23)=C(c2coc3cc(Br)ccc23)C(=O)N1O
inactive: [1] 77.5% | [2] 103% | [3] 103% | [4] 102% | [5] 80.6% | [6] 96.7% | [7] 100% | [8] 97.9%

O=C1C=CC(=O)N1c1ccc2ccccc2c1
19.4% (inactive) and -15.2% (active): [4]
inactive: [1] 88.7% and 88.6% | [2] 114% and 103% | [3] 120% and 95.4% | [5] 95.4% and 106% | [6] 44.9% and 54.9% | [7] 100% and 106% | [8] 103% and 104%

CC/C(=C(/c1ccc(O)cc1)c1ccc(OCCN2CCCCCC2)cc1)c1ccc(Cl)cc1
active: [6] -53%
inactive: [1] 51.9% | [2] 69.8% | [3] 81.1% | [4] 62.6% | [5] 13% | [7] 28.8% | [8] 38.2%

NS(=O)(=O)c1ccc(C(=O)N=Nc2c(O)[nH]c3c(F)cccc23)cc1
inactive: [1] 97% | [2] 99.7% | [3] 107% | [4] 100% | [5] 96.4% | [6] 103% | [7] 106% | [8] 107%

CC[C@@H]1NC(=O)[C@H]([C@H](O)[C@H](C)C/C=C/c2ccc(CN3C(=O)C(C)=C(C)C3=O)cc2)N(C)C(=O)[C@H](C(C)C)N(C)C(=O)[C@H](CC(C)C)N(C)C(=O)[C@H](CC(C)C)N(C)C(=O)[C@@H](C)NC(=O)[C@H](C)NC(=O)[C@H](CC(C)C)N(C)C(=O)[C@H](C(C)C)NC(=O)[C@H](CC(C)C)N(C)C(=O)CN(C)C1=O
inactive: [1] 54.7% | [2] 82.4% | [3] 82.7% | [4] 97.7% | [5] 50.9% | [6] 54.8% | [7] 87.2% | [8] 78.7%

COc1cc(CNC(=O)CCCC/C=C/C(C)C)ccc1O
inactive: [1] 97.4% and 96.2% | [2] 125% and 83.4% | [3] 99% and 106% | [4] 113% | [5] 103% and 96.7% | [6] 96.4% and 100% | [7] 143% and 109% | [8] 106% and 108%

COCCn1cc(-c2csc(-c3cn(C)c4ccc(F)cc34)n2)c2cccnc21
inactive: [1] 25.2% | [2] 63.8% | [3] 40.8% | [4] 37.6% | [5] 25.9% | [6] 75.5% | [7] 49.6% | [8] 40%

CCOC(=O)C(=Cc1ccc(C#N)cc1)C(=O)OCC
inactive: [2] 47.3% | [5] 12.3% | [7] 78.7% | [8] 29.8%
active: [1] 9.64% | [3] 8.84% | [4] 0.79% | [6] -13.1%

CCN1C(=O)N(c2ccccc2)C2NC(=S)N(/N=C/C=C/c3ccccc3)C21 (centres undefined)
inactive: [1] 38.2% | [4] 26.5% | [7] 17.6% | [8] 21%
active: [2] -8.95% | [3] -35.1% | [5] 3.24% | [6] 2.69%

O=C(Nc1ccccc1C(=O)N/N=C(\c1ccccc1)c1ccccn1)c1ccccc1
inactive: [1] 13.3% | [2] 31.3% | [3] 27.7% | [4] 29.2% | [6] 20.7% | [7] 29.7% | [8] 21.6%
active: [5] 9.02%

CCN(CC)CC(=O)Nc1ccc2ncnc(Nc3ccc(Oc4cccc(F)c4)c(Cl)c3)c2c1
inactive: [1] 54.5% | [2] 78.5% | [3] 75% | [4] 67.6% | [5] 52.9% | [6] 64.7% | [7] 53.1% | [8] 51.5%

COc1ccc(-c2nc(Cl)c3c(C)nn(-c4ccc(F)cc4)c3n2)cc1
inactive: [1] 102% | [2] 123% | [3] 112% | [4] 103% | [5] 105% | [6] 96.5% | [7] 103% | [8] 104%

O=C(O)c1ccccc1Cc1ccc(F)c2ccccc12
inactive: [1] 101% and 108% | [2] 134% and 106% | [3] 110% and 109% | [4] 105% and 95.8% | [5] 99.2% and 102% | [6] 120% and 101% | [7] 109% and 103% | [8] 103% and 104%

CCOC(=O)c1c(-c2ccc(C)cc2)c(C#N)c(=O)n(-c2cccc(C(F)(F)F)c2)c1N
inactive: [1] 99.9% | [2] 113% | [3] 102% | [4] 101% | [5] 94% | [6] 103% | [7] 107% | [8] 100%

COc1cc(Cl)cc(-c2nn(C(=O)NS(=O)(=O)c3ccc(Cl)cc3)cc2-c2ccncc2)c1
inactive: [1] 90.8% | [2] 41.2% | [3] 87.5% | [4] 114% | [5] 102% | [6] 95.2% | [7] 99.3% | [8] 92.9%
